The target in assay [1] is human AMP-activated Protein Kinase, alpha 1 (AMPKa1), PRKAA1 (gene 5562) (UniProt Q13131). Kind of assay: NVS_ENZ_hAMPKa1: NovaScreen (NVS) Enzymatic Assay for human AMP-activated Protein Kinase, alpha 1 (AMPKa1) (AID 2283130). Put shortly:
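Recombinant human AMPKα1 activity was measured cell-free by fluorescent substrate conversion with electrophoretic mobility-shift separation, 1 h after dosing. Duplicate single-point screening was at 25 uM; actives (≥30% inhibition) were retested in concentration-response up to 50 uM.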

Assay [2] addresses human AKT serine/threonine Kinase 2 (AKT2), AKT2 (gene 208) (UniProt P31751). The experiment in a line: NVS_ENZ_hAKT2: NovaScreen (NVS) Enzymatic Assay for human AKT serine/threonine Kinase 2 (AKT2) (AID 2283141). Put shortly: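 Cell-free fluorescence/electrophoretic mobility shift readout of recombinant human AKT2 activity, 1 h after chemical dosing. Duplicate primary screen at 25 uM, then singleton concentration-response up to 50 uM; loss of signal versus DMSO baseline.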

Assay [3] addresses human Caspase 2 (CASP2), CASP2 (gene 835) (UniProt P42575). The experiment in a line: NVS_ENZ_hCASP2: NovaScreen (NVS) Enzymatic Assay for human Caspase 2 (CASP2) (AID 2283135). The method, boiled down:
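E. coli-expressed enzyme in a cell-free protease assay, fluorescence read 1 h after dosing. Compounds at 25 uM in duplicate, with concentration-response up to 50 uM for hits; loss of signal against DMSO baseline.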

Assay [4] concerns the target Cytochrome P450 2C19 (Homo sapiens) (UniProt P33261). The experiment in a line: NVS_ADME_hCYP2C19: NovaScreen (NVS) CYP450-related Enzyme Activity (ADME) Assay for human CYP2C19 (AID 2283113).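 Note: potency for inhibition seen as loss of fluorescent signal.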 Put shortly: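 Cell-free assay of recombinant human CYP2C19 expressed in insect cells, with a fluorogenic substrate; fluorescence intensity read 1 hour after dosing. Loss of signal relative to acetonitrile negative control indicates inhibition. Primary screen at 10 uM in duplicate, then concentration series.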

In assay [5] the target is human CYP2D6, CYP2D6 (gene 1565) (UniProt P10635). The experiment in a line: NVS_ADME_hCYP2D6: NovaScreen (NVS) CYP450-related Enzyme Activity (ADME) Assay for human CYP2D6 (AID 2283107). Put shortly: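 Cell-free assay using recombinant enzyme expressed in insect cells, with fluorescence-intensity readout of enzyme activity 1 hour after chemical dosing. Loss of signal versus acetonitrile negative control indicates inhibition. Primary screen ran in duplicate at 10 uM; actives were retested in concentration series.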

In assay [6] the target is human AKT serine/threonine Kinase 1 (AKT1), AKT1 (gene 207) (UniProt P31749). Kind of assay: NVS_ENZ_hAKT1: NovaScreen (NVS) Enzymatic Assay for human AKT serine/threonine Kinase 1 (AKT1) (AID 2283138). Put shortly:
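Recombinant AKT1, specific substrate, cell-free; 1 h; fluorescence intensity/electrophoretic mobility shift. Duplicate single-point 25 uM, then singleton CRC max 50 uM. DMSO = negative control/baseline; signal loss = inhibition.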

Drawing on PubChem BioAssay (EPA / NIEHS), this text covers outcome and AC50 for eight molecules.

In general, AC50 refers to the midpoint of the concentration-response curve, whichever way the signal moves.

Structures are written as SMILES. Inconclusive results are not listed. Active and inactive are the calls of the source. Rule for the calls: active = hit-call score of the fitted dose curve at least 0.9, where 1 is the maximum; inconclusive = response in the unintended direction; inactive = score below 0.9.

human AMP-activated Protein Kinase, alpha 1 (AMPKa1), PRKAA1 (gene 5562), sequence (Q13131 whole entry, looked up): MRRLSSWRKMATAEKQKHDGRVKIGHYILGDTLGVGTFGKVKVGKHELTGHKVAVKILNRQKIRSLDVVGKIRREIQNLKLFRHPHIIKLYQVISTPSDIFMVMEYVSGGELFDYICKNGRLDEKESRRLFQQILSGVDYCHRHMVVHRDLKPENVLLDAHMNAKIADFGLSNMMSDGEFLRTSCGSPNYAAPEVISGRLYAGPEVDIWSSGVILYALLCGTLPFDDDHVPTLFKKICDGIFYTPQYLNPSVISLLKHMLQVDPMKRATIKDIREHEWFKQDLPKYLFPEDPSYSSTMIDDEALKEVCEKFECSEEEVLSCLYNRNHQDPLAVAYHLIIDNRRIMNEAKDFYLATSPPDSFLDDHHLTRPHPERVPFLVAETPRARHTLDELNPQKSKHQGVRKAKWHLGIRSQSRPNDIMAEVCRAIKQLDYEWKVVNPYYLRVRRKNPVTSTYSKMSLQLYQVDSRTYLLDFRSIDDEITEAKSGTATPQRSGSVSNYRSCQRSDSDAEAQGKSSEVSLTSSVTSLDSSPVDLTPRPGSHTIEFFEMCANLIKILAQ
human CYP2D6, CYP2D6 (gene 1565), sequence (P10635 whole entry, looked up): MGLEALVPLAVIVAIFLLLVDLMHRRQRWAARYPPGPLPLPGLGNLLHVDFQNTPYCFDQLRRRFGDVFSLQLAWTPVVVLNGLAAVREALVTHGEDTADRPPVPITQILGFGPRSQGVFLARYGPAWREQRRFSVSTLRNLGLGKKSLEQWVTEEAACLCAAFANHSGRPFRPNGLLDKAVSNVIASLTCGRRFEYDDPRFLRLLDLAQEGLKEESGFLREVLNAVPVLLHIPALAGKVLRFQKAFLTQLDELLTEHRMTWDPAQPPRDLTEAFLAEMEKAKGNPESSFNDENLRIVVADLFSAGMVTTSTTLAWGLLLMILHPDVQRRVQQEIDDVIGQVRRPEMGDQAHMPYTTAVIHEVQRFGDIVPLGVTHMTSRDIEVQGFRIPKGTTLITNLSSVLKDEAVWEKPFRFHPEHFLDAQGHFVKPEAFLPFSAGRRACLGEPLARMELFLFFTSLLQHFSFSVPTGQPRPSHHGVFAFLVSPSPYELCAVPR
human AKT serine/threonine Kinase 2 (AKT2), AKT2 (gene 208), sequence (P31751 whole entry, looked up): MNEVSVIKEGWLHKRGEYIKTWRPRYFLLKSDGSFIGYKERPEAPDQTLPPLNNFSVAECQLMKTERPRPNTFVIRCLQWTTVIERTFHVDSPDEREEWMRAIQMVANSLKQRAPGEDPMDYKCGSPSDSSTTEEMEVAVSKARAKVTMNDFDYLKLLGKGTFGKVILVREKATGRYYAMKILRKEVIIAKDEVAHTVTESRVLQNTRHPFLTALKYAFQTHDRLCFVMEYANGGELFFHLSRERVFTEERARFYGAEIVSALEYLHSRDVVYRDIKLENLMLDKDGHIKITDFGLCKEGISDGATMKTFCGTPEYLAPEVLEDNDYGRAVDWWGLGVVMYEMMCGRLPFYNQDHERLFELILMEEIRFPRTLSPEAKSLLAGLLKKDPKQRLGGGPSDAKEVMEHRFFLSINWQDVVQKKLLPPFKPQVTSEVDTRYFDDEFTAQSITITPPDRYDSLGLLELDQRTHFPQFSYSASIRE
human Caspase 2 (CASP2), CASP2 (gene 835), sequence (P42575 whole entry, looked up): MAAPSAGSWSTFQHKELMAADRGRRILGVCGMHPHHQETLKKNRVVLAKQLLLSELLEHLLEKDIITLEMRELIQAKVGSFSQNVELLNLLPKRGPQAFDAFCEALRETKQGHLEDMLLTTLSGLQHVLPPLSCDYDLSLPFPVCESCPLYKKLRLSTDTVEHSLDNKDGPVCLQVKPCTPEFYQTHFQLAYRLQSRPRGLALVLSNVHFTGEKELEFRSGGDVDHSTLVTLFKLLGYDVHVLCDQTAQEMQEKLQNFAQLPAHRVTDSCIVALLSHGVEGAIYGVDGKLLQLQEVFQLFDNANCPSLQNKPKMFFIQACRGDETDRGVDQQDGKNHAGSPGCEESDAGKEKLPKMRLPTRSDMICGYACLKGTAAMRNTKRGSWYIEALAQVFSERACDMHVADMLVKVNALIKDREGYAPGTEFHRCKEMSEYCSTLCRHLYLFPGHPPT
human AKT serine/threonine Kinase 1 (AKT1), AKT1 (gene 207), sequence (P31749 whole entry, looked up): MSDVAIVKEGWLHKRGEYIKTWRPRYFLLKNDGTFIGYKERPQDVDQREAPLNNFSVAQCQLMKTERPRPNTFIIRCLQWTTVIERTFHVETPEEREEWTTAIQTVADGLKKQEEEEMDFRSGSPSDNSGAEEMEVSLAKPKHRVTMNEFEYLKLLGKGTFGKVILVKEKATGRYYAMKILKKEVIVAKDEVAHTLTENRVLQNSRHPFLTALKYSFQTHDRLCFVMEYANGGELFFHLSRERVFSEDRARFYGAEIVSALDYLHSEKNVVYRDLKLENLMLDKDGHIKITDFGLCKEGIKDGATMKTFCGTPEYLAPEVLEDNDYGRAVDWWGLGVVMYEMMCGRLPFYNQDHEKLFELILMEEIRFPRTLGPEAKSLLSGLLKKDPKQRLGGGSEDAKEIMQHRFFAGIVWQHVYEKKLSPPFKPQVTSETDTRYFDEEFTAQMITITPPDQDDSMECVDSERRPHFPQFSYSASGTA

Consider `O=S(=O)(O)C(F)(F)C(F)(F)C(F)(F)C(F)(F)C(F)(F)C(F)(F)F`, for which the molecule was classed as inactive in assay [1] and in assay [2]. As to `COS(=O)(=O)OC`, the molecule was called inactive in assay [3]. Regarding `CC(c1ccc(O)cc1)(c1ccc(O)cc1)c1ccc(O)cc1`, in assay [4], the AC50 is 1730 nM (active). As to `COc1ccc(O)c(C(C)(C)C)c1`, the AC50 in assay [4] is 12100 nM (active).

Consider `CO/C=C(/C(=O)OC)c1ccccc1COc1cccc(C(F)(F)F)n1`, for which, in assay [5], the result was inactive. The AC50 in assay [4] was 1000 nM (active). As for `CC#Cc1cc(C)nc(Nc2ccccc2)n1`, the outcome in assay [1] was inactive.

As for `ClC1=C(Cl)[C@]2(Cl)[C@@H]3[C@@H]4C[C@@H]([C@H]5O[C@@H]45)[C@@H]3[C@@]1(Cl)C2(Cl)Cl`, the AC50 in assay [4] was 3570 nM (active). For the molecule `Cc1ccccc1CO[C@@H]1C[C@@]2(C(C)C)CC[C@]1(C)O2`, the call in assay [6] was inactive.
